# Several values for one entry are separate records, joined by “and”; a condition that tells them apart may be missing. Identical values can stand only once. Records with an inconclusive call do not appear. A call without a number means that no potency is given here. Activity calls are given as the source filed them. The call rests on the fitted dose curve; in most records, active means well fitted cell-killing curve with a large enough effect in the repeat runs; inconclusive means weak or mixed curves, or effect the other way; inactive means no such curve, though single readings can be large or run the other way.
# Assay: qHTS assay to identify small molecule antagonists of the peroxisome proliferator-activated receptor gamma (PPARg) signaling pathway - cell viability counter screen (AID 743194); further: nearly all actives have a fitted effect of over 55% in size
# Settings: PPARg-bla HEK293H viability, CellTiter-Glo luminescence, 17 h, co-treated with 50 nM rosiglitazone; series mostly up to 62.6 µM
# Text: U.S. Tox21 Program National Center for Advancing Translational Sciences [NCATS] NIH Chemical Genomics Center [NCGC] U.S. Environmental Protection Agency [EPA] National Institutes of Environmental Health Sciences [NIEHS] National Toxicology Program [NTP] U.S. Food and Drug Administration [FDA] Tox21 Assay Overview: The peroxisome proliferator-activated receptors (PPARs) are lipid-activated transcription factors of the nuclear receptor superfamily with three distinct subtypes namely PPAR alpha, PPAR delta (also called PPAR beta) and PPAR gamma (PPARg). All these subtypes heterodimerize with Retinoid X receptor (RXR) and these heterodimers regulate transcription of various genes. PPAR-gamma receptor (glitazone receptor) is involved in the regulation of glucose and lipid metabolism. To identify the compounds that activate PPAR-gamma signaling, GeneBLAzer PPAR gamma UAS-bla HEK293H cell line (Invitrogen, Carlsbad, CA, USA) containing a beta-lactamase reporter gene under the control of an Upstream Activator Sequence (UAS) was used to screen the Tox21 compound library. The cytotoxicity of the Tox21 compound library against the PPARg-bla cell line was tested in parallel by measuring the cell viability using CellTiter-Glo assay in the same wells.
# Tox21 Assay Protocol Summary: PPARg-bla cells were dispensed at 3000 cells/5uL/well in 1536-well black wall/clear bottom plates using a Multidrop Combi (Thermo Fisher Scientific, Waltham, MA) dispenser. After the assay plates were incubated at 37 C and 5% CO2 for 5 h, 23 nL of compounds dissolved in DMSO, positive controls or DMSO only was transferred to the assay plate by a Pintool station (Kalypsys, San Diego, CA), followed by addition of 1ul Rosiglitazone (50 nM, final concentration in the wells). The assay plates were incubated at 37 C for 17 h, and then 1 uL of LiveBLAzerTM B/G FRET substrate was added using a Bioraptr Flying Reagent Dispenser (FRD) workstation (Beckman Coulter, Indianapolis, IN, USA). The assay plates were incubated at room temperature for 1 h and fluorescence intensity was measured by an Envision plate reader (PerkinElmer, Shelton, CT). For cell viability readout that measures cytotoxicity, 4 ul/well of CellTiter-Glo reagent was added into the assay plates using a Flying Reagent Dispenser. After 30 min incubation at room temperature, the luminescence intensity in the plates was measured using a ViewLux plate reader (PerkinElmer).
# Potency means the concentration at half of the fitted maximal effect.
row,Structure (SMILES),Potency
1,CCCc1c(OCCCCc2nn[nH]n2)ccc(C(C)=O)c1O,inactive
2,CCCCOCCOCCOCCO,inactive
3,C#C[C@]1(O)CC[C@H]2[C@@H]3CCC4=Cc5oncc5C[C@]4(C)[C@H]3CC[C@@]21C,54.9 µM (active)
4,Cc1cccc([N+](=O)[O-])c1C,inactive
5,CCCC(=O)O,inactive
6,c1cc(-c2ccncc2)ccn1,inactive
7,CCCCCCCCCC(=O)OC,inactive
8,O=C1OC2(c3cc(Br)c(O)c(Br)c3Oc3c2cc(Br)c(O)c3Br)c2c(Cl)c(Cl)c(Cl)c(Cl)c21,inactive
9,COc1ccccc1/C=C/C=O,inactive
10,CC1=CCC(C(C)(C)O)CC1 (stereo not given),inactive
11,Nc1ccccc1N,inactive
12,C#C[C@]1(O)CC[C@H]2[C@@H]3CCc4cc(OC)ccc4[C@H]3CC[C@@]21C,inactive
13,c1ccc(Nc2ccccc2)cc1,inactive
14,OC1CCCCCCCCCCC1,inactive
15,COc1ccc(C(=O)CC(=O)c2ccc(C(C)(C)C)cc2)cc1,inactive
16,CNCCCC12CCC(c3ccccc31)c1ccccc12,54.9 µM (active)
17,C[C@]12CC[C@H]3[C@@H](CCC4=CC(=O)CC[C@@]43C)[C@@H]1CC[C@@H]2C(=O)CO,inactive
18,C=C(C)C(=O)OCCOC(=O)C(=C)C,inactive
19,Nc1ccc(Nc2ccccc2)cc1,inactive
20,CC(C)OC(=O)C(C)(C)Oc1ccc(C(=O)c2ccc(Cl)cc2)cc1,inactive

row,Structure (SMILES),Potency
1,CCC(C)CO (stereo not given),inactive
2,O=C(OCc1ccccc1)c1ccccc1O,inactive
3,Cc1cc2nc3c(=O)[nH]c(=O)nc-3n(C[C@H](O)[C@H](O)[C@H](O)CO)c2cc1C,inactive
4,c1ccc2sc(SSN3CCOCC3)nc2c1,inactive
5,O=P(O)(O)O,inactive
6,Cn1cnc([N+](=O)[O-])c1Sc1ncnc2nc[nH]c12,inactive
7,Cc1ncc[nH]1,inactive
8,Nc1ccc(Cl)cc1Cl,inactive
9,CCOCCOCCO,inactive
10,S=C(NC1CCCCC1)NC1CCCCC1,inactive
11,CCCCC(CC)COC(=O)c1ccc(N(C)C)cc1 (stereo not given),inactive
12,O=C(c1ccccc1)c1ccccc1O,inactive
13,O=C=Nc1ccc(Cc2ccc(N=C=O)cc2)cc1,inactive
14,O=C(Nc1ccc(Cl)cc1)Nc1ccc(Cl)c(Cl)c1,4.34 µM (active) and 4.9 µM (active) and 6.68 µM (active)
15,C[C@]12CCC(=O)C=C1CC[C@@H]1[C@@H]2C(=O)C[C@@]2(C)[C@H]1CC[C@]2(O)C(=O)CO,inactive
16,CC(C(=O)O)c1cccc(C(=O)c2ccccc2)c1 (stereo not given),inactive
17,C=C(C)C1CC=C(C)CC1 (stereo not given),inactive
18,Clc1nc(Cl)c(Cl)c(Cl)c1Cl,inactive
19,CC(C)(C)NC(=O)[C@H]1CC[C@H]2[C@@H]3CC[C@H]4NC(=O)C=C[C@]4(C)[C@H]3CC[C@]12C,inactive
20,O=C(/C=C/C=C/c1ccc2c(c1)OCO2)N1CCCCC1,inactive
